This passage reports growth results from PubChem BioAssay (NCI).

The structures appear in SMILES notation. The panel holds about 83,000 compounds, 20% with a hit somewhere; the sample as a whole holds those more often.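 Percent growth is the endpoint: 0 to 100 indicates growth inhibition (40 means 60% inhibition), 0 means no net growth, and negative values indicate cell death.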 Unmarked numbers belong to inactive results. Active and inactive are the calls of the source. How the source made its calls: active means growth percent below 10; inactive means the rest.

One assay relates to IGROV1 ovarian. The assay can be described thus: NCI-60 one-dose screen, 48 h (100 = growth as untreated, 0 = no growth, -100 = all killed). The note with it: 10 µM unless noted.
Regarding `Clc1ccc(-c2noc(/C=C\c3ccccc3)n2)cc1`, the growth was 96.3%.
For `CC(=O)Nc1ncc(S(=O)(=O)c2ccc([N+](=O)[O-])cc2)s1`, the growth is 112%.
As for `CC(=O)NCNC(C)=O`, the growth is 113%.
Turning to `CCOC(=O)c1ccc(C(C)(C)C)cc1`, the growth is 108%.
Same read-out and setting: next, `NC(=S)N/N=C/c1ccc(Cl)cc1`: 107%; `Cc1ccc(NC(=O)c2ccccc2Cl)cc1`: 93.8%.
Take `C=CCC(OC(C)=O)c1ccc(OC)c(OC)c1` (stereo not drawn): the growth was 96.6%.
On the same count and under the same terms, the figure for `Oc1ccc(N=Cc2ccc(OCc3ccccc3)cc2)cc1` is 108%; for `COc1nc(Nc2cccc(C(F)(F)F)c2)nc(OC)n1` it is 93.1%.
In the case of `C=C1SC(=Nc2c(C)cccc2C)N(c2nc(Cl)nc(Cl)n2)C12CCCCC2`, the growth was 97.4%.
As for `O=C(CCl)Nc1ccccc1SCc1cc(Cl)cc2c1OCOC2`, the growth was -43% (active).
Turning to `Cc1c(-c2ccc(C3CCCCC3)cc2)nc2ccc(F)cc2c1C(=O)O`, the growth was 29.7%.
Regarding `C[n+]1cc2cc3c(cc2c2ccccc21)OCO3`, the growth is 84.1%.
On to `CCCC(=O)CC(=O)c1ccccc1`, for which the growth is 108%.
As to `O=C(O)Cc1ccc(Cl)cc1`, the growth is 109%.
The same measure, in the same setting: next, `CC(C)(CC(=O)O)CC(=O)O`: 111%.
The same measure, in the same setting: next, `CCOC(=O)C(C#N)=C1CCN(C)CC1`: 96.9%; `O=C1NC(=O)C(c2ccccc2)O1` (stereo not drawn): 108%.
The same measure, in the same setting: next, `COC1OC(COC(C)=O)C(OC(C)=O)C(OC(C)=O)C1OC(C)=O` (stereo not drawn): 118%.
Consider `C#CCSc1nnnn1-c1ccccc1`, for which the growth was 92.8%.

A further assay concerns OVCAR-3 ovarian. Described as above. The note with it: 10 µM unless noted.
Take `O=C(CCl)Oc1ccc([N+](=O)[O-])cc1`: the growth was 121%.
Take `Clc1cccc(Cl)c1CSc1nc2ccccc2n2cccc12`: the growth was 92.5%.
As for `Cc1cccnc1NC1OC(=O)c2ccccc21` (stereo not drawn), the growth was 107%.
On the same count and under the same terms, next, `COc1cc(OC)c(NC(=O)C(Sc2nc(C)cc(C)c2C#N)c2ccccc2)cc1Cl` (stereo not drawn): 113%.
As for `COc1ccc(/C=N/NC(=O)COCC(=O)N/N=C/c2ccc(OC)cc2)cc1`, the growth is 108%.
Consider `Nc1ccccc1SC1CC(=O)N(c2ccc(Cl)c(Cl)c2)C1=O` (stereo not drawn), for which the growth is 113%.
The same measure, in the same setting: next, `CC(C)c1ccccc1NC(=O)N1CCC(C(C)C)CC1`: 113%; `FC(F)(F)c1cc(NC2=NCCN=C(Nc3cc(C(F)(F)F)cc(C(F)(F)F)c3)SS2)cc(C(F)(F)F)c1`: 25.8%.
For `CC(CCC#N)(CCC#N)C(=O)c1ccccc1`, the growth is 123%.
Consider `CCCCCCCCNC(=O)C(C)C`, for which the growth was 109%.
Consider `CCCCCCCCCCCCCCCCCC(=O)NCCNC(=O)CCCCCCCCCCCCCCCCC`, for which the growth is 96.9%.
Turning to `C=CCC(OC(C)=O)c1ccc(C(C)C)cc1` (stereo not drawn), the growth is 162%.
For the molecule `CC(=O)c1cc(O)ccc1O`, the growth is 119%.
On to `CCCNS(=O)(=O)c1ccc(Cl)cc1`, for which the growth was 109%.
In the case of `S=c1nc(-c2ccccn2)c(-c2ccccn2)n[nH]1`, the growth is 107%.
For `CCOc1ccc(C(=O)NCC(C)C)cc1`, the growth is 109%.
On the same count and under the same terms, next, `O=C(O)c1cccc(-n2ncc(Cl)c(Cl)c2=O)c1`: 118%; `Cn1/c(=N\N=C\c2ccccc2OCCO)sc2ccccc21`: 95.2%.
Same read-out and setting: the figure for `Clc1ccc(-c2noc(/C=C\c3ccccc3)n2)cc1` is 102%.
Consider `CC(=O)Nc1ncc(S(=O)(=O)c2ccc([N+](=O)[O-])cc2)s1`, for which the growth is 120%.
Turning to `CC(=O)NCNC(C)=O`, the growth is 120%.
For `CCOC(=O)c1ccc(C(C)(C)C)cc1`, the growth is 107%.
For `NC(=S)N/N=C/c1ccc(Cl)cc1`, the growth is 116%.
In the case of `Cc1ccc(NC(=O)c2ccccc2Cl)cc1`, the growth was 122%.
With `C=CCC(OC(C)=O)c1ccc(OC)c(OC)c1` (stereo not drawn), the growth is 111%.
With `Oc1ccc(N=Cc2ccc(OCc3ccccc3)cc2)cc1`, the growth was 103%.
As to `COc1nc(Nc2cccc(C(F)(F)F)c2)nc(OC)n1`, the growth was 103%.
For the molecule `C=C1SC(=Nc2c(C)cccc2C)N(c2nc(Cl)nc(Cl)n2)C12CCCCC2`, the growth is 101%.
Turning to `O=C(CCl)Nc1ccccc1SCc1cc(Cl)cc2c1OCOC2`, the growth is 26.1%.
As for `Cc1c(-c2ccc(C3CCCCC3)cc2)nc2ccc(F)cc2c1C(=O)O`, the growth is 41%.
Turning to `C[n+]1cc2cc3c(cc2c2ccccc21)OCO3`, the growth was 51.5%.
Still for that read-out and setting: the figure for `CCCC(=O)CC(=O)c1ccccc1` is 99.4%.
Turning to `O=C(O)Cc1ccc(Cl)cc1`, the growth was 150%.
On to `CC(C)(CC(=O)O)CC(=O)O`, for which the growth was 105%.
Still for that read-out and setting: next, `CCOC(=O)C(C#N)=C1CCN(C)CC1`: 117%; `O=C1NC(=O)C(c2ccccc2)O1` (stereo not drawn): 117%.
In the case of `COC1OC(COC(C)=O)C(OC(C)=O)C(OC(C)=O)C1OC(C)=O` (stereo not drawn), the growth was 96%.
The same measure, in the same setting: the figure for `C#CCSc1nnnn1-c1ccccc1` is 79.1%.
